# Source: PubChem BioAssay AID686979 (National Center for Advancing Translational Sciences (NCATS), 2013)
# Hit rate of the full screen: of about 420,000 compounds, about 50,000 (12%) were called active. Where a call stands in place of a potency, no number is given. About 26% were inconclusive and are not listed. The sample holds actives, similar compounds and a random draw of the others, so the mix is not that of the screen. Unmarked numbers belong to inactive results. The call rests on the fitted dose curve; in most records, active means well fitted inhibition curve with a large enough effect; inconclusive means small, poorly fitted or top-dose-only effect; inactive means flat fitted curve, though single readings scatter.
# Assay: qHTS for Inhibitors of human tyrosyl-DNA phosphodiesterase 1 (TDP1): qHTS in cells in presence of CPT; further: nearly all actives have a fitted effect of over 55% in size
# Details: chicken DT40 Tdp1-/-;hTDP1 cells + 20 nM CPT, ATP luminescence, 48 h; series mostly up to 46.2 µM
# Summary of the method: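 Chicken DT40 Tdp1-/- cells stably complemented with human TDP1 were seeded at 400 cells/well in medium containing 20 nM camptothecin, exposed to pin-transferred compounds, and grown at 37 °C for at least 48 hr. Viability was read as ATP luminescence.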
# Potency means the concentration at half of the fitted maximal effect.
SMILES,Potency,"activity change, negative = growth inhibition"
COc1ccc(S(=O)(=O)NCCc2c[nH]c3ccccc23)cc1OC,inactive,–
CCOc1cccc(NC(=O)CC#N)c1,inactive,–
O=C(COc1ccc(Cl)cc1Cl)NCCCNC(=O)c1cnccn1,inactive,–
COc1ccc(S(=O)(=O)N2CCN(CC(=O)N3CCNC3=O)CC2)cc1OC,inactive,–
Cc1ccc(-c2cc(=O)c3ccc(F)cc3[nH]2)cc1,18.4 µM (active),–
CCCC1(C(=O)OC)NC(c2ccco2)C2C(=O)N(C)C(=O)C21 (configuration not stated),inactive,–
COc1cc(NS(=O)(=O)c2ccc(NC(=O)c3ccc([N+](=O)[O-])cc3)cc2)ncn1,inactive,–
COc1cc(OC)cc(C(=O)Nc2ccc(-c3nc4ccccc4o3)c(O)c2)c1,18.4 µM (active),–
CCOC(=O)N1CCC(N2CCOc3ccc(CN4CCC(O)(c5cccnc5)CC4)cc3C2)CC1,inactive,–
O=C(c1ccccc1)N1CCN(c2cc(-c3ccccc3)nc3cc(-c4cccc(Cl)c4)nn23)CC1,23.1 µM (active),–
O=C(N/N=C/c1cc2c(cc1Br)OCO2)C1COc2ccccc2O1 (configuration not stated),inactive,–
Cc1ccc(-c2cc(C(=O)N/N=C/C=C/c3ccco3)c3ccccc3n2)cc1C,8.2 µM (active),–
COC(=O)c1ccc(COC(=O)C2CCN(S(=O)(=O)c3c(Cl)cccc3Cl)CC2)o1,inactive,–
CCCOc1ccc(C2c3c(oc4cc(C)c(C)cc4c3=O)C(=O)N2CCCN2CCOCC2)cc1 (configuration not stated),inactive,–
CCCCN(CCCC)CCCNC(=O)CN1C(=O)COc2ccc(S(=O)(=O)N3CCC(C)CC3)cc21,18.4 µM (active),–
Clc1ccc(-c2cccc3nccn23)cc1,inactive,–
N#Cc1c(-c2ccc(F)cc2)cc(C2CC2)nc1SCC(=O)c1cccs1,inactive,–
CC(C)[C@@H](NC(=O)OC(C)(C)C)C(=O)NCC1CCC(C(=O)N[C@@H](Cc2ccccc2)C(=O)O)CC1 (some centres not stated),inactive,–
COC(=O)c1ccc(COC(=O)c2cnc(Cl)c(Cl)c2)cc1,inactive,–
NC(=O)c1cc(-c2cccnc2)nc2ccc(Br)cc12,inactive,–
O=c1ccc2c(-c3ccccc3S(=O)(=O)O)c3ccc(O)c(O)c3oc-2c1O,16.4 µM (active),–
CSc1ncc(Cl)c(C(=O)Nc2ccc(S(=O)(=O)N3CCCC(C)C3)cc2)n1 (configuration not stated),8.2 µM (active),–
CO[C@H]1O[C@@H]2O[C@@]3(C)CC[C@@H]4[C@@H](C)CC[C@@H]([C@H]1C)[C@@]24OO3,0.631 µM (active),–
O=C1N(c2ccc(Cl)cc2)C(c2ccc(Cl)cc2)N2CCCN12 (configuration not stated),inactive,–
O=C1CC(N2CCN(c3ccc(F)cc3)CC2)C(=O)N1c1ccccc1 (configuration not stated),inactive,–

SMILES,Potency,"activity change, negative = growth inhibition"
Cc1ccc(NC(=O)C2CCCN2C(=O)OCc2ccccc2)cc1C (configuration not stated),inactive,–
Cc1nc2nc[nH]n2c(=O)c1NC(=O)c1cccc(OCC(C)C)c1,inactive,–
CN(C)CCCNC(=O)c1ccc2[nH]c3ccccc3c2c1,inactive,–
Cc1cc(C)nc(S/C=C/C(=O)c2ccccc2)n1,2.06 µM (active),–
CC(=O)N/C(=C\c1ccccc1)C(=O)OC(C)C(=O)N(C)c1ccccc1 (configuration not stated),inactive,–
COc1ccc(OC)c(NC(=O)C2CCN(S(=O)(=O)c3ccc(C)cc3)CC2)c1,inactive,–
COCCCNC(=O)/C(C#N)=C/c1c(N2CCCCCC2)nc2ccccn2c1=O,inactive,–
Cc1ccc(N=C2NC(=O)c3cccc([N+](=O)[O-])c32)cc1,inactive,–
CCOc1ccc(CNC(=O)c2cccc(Nc3nc4ccccc4n4nnnc34)c2)cc1OC,inactive,–
Cc1cccc(OCC(=O)NCC(=O)N/N=C/c2ccc(N(C)C)cc2)c1,inactive,–
Cn1c(SCc2ccc(F)cc2)nnc1-c1ccncc1,inactive,–
CCN1CCN(C(=O)N[C@@H](C(=O)N[C@@H]2C(=O)N3C(C(=O)O)=C(CSc4nnnn4C)CS[C@H]23)c2ccc(O)cc2)C(=O)C1=O,inactive,–
COc1ccc(C2(Nc3cccc(F)c3)C(=O)c3ccccc3C2=O)cc1,inactive,–
COc1ccc(CCNC(=O)CN(C)S(=O)(=O)c2ccc3nc(C)sc3c2)cc1OC,inactive,–
CCOC(=O)C1CCCN(C(=O)c2cccc3ccccc23)CC1 (configuration not stated),inactive,–
O=C(NCCS(=O)(=O)N1CCN(c2ccccc2)CC1)c1ccco1,inactive,–
Cc1ccc(NC(=O)Cn2sc3ccccc3c2=O)cc1,4.61 µM (active),–
COc1ccc(N2CCC(N3CCN(C)C(CCO)C3)CC2)cc1 (configuration not stated),inactive,–
Cc1c(Br)c([N+](=O)[O-])nn1CC(=O)N1CCN(Cc2ccccc2)CC1,inactive,–
Cc1csc(NC(=O)c2ccc(-c3ccc(Cl)cc3Cl)o2)n1,9.2 µM (active),–
CCOc1ccc(OCC)c(NS(=O)(=O)c2ccc3[nH]c(=O)ccc3c2)c1,inactive,–
CC1CN(C(=O)c2cccc(NS(=O)(=O)c3ccc(Br)cc3)c2)CC(C)O1 (configuration not stated),inactive,–
O=C1CSc2ccc(C(=O)NCc3ccccn3)cc2N1,inactive,–
C[C@H]1CC[C@]2(O[C@@H](CCO)C[C@@H](O)[C@@H]2O)O1,inactive,–
O=C1c2ccccc2C(=O)N1c1ccc(S(=O)(=O)N2CCOCC2)c2ccccc12,inactive,–

SMILES,Potency,"activity change, negative = growth inhibition"
O=C(CC1Oc2ccc(Cl)cc2NC1=O)NCc1ccccc1 (configuration not stated),inactive,–
Cc1cc(NC(=O)CSc2nnnn2-c2ccc(F)cc2)no1,inactive,–
O=C1Nc2ccccc2NC(c2ccc3c(c2)OCO3)=C1N(Cc1ccc(F)cc1)C(=O)c1ccco1,16.4 µM (active),–
COc1ccc(S(=O)(=O)NC(=O)C2(C)CCN2C(=O)c2ccccc2CCc2ccccc2)cc1 (configuration not stated),inactive,–
CC1CN(C2CCCCC2)c2nc3c(c(=O)n(C)c(=O)n3C)n2C1 (configuration not stated),inactive,–
Cc1cccc(NC(=O)C2CCN(C(=O)NC3CCCCC3)CC2)c1,inactive,–
CCOC(=O)Cn1c2c(c(-c3ccccc3OC)cc1=O)CCCC2,inactive,–
COc1ccc(CCNc2nc3c(-c4cccc(F)c4)nnn3c3ccccc23)cc1OC,inactive,–
CN(C)c1ccc(S(=O)(=O)NCC(=O)NCC2CCCCC2)cc1[N+](=O)[O-],inactive,–
Cc1ccc(Cn2c(CCCNC(=O)C3CCCCC3)nc3ccccc32)cc1,16.4 µM (active),–
CCOc1ccc(NC(=O)CSc2ncnc3c2sc2ccccc23)cc1,inactive,–
O=C(O)c1cccc(S(=O)(=O)Nc2ccc(O)cc2Sc2nc3ccccc3s2)c1,inactive,–
CCOC(=O)C1CCCN(C(=O)Cn2ncc3c(C)n(Cc4ccc(F)cc4)c(C)c3c2=O)C1 (configuration not stated),14.6 µM (active),–
CCOC(=O)c1ccccc1N1C(=O)C2Sc3[nH]c(=O)sc3C(/C=C/c3ccccc3)C2C1=O (configuration not stated),18.4 µM (active),–
Cc1ccccc1NC(=O)c1c(NC(=O)c2ccccc2F)sc2c1CCC(C)C2 (configuration not stated),inactive,–
NS(=O)(=O)c1ccc(CCNC(=O)COC(=O)COc2cccc(C(F)(F)F)c2)cc1,inactive,–
CCOC(=O)c1ccc(NC(=O)c2c(N)n(C)c(=O)[nH]c2=O)cc1,inactive,–
O=C(CNS(=O)(=O)c1ccc2ccccc2c1)Nc1ccc(F)c(F)c1F,inactive,–
CC1(C(=O)Nc2cccc3c2CCCC3)CCN1C(=O)CCc1ccc(Cl)cc1Cl (configuration not stated),20.6 µM (active),–
CCCCC/C=C\C/C=C\CCCCCCCCCC(=O)O,–,-5.48% [at 4.12 µM]
Cc1ccc(S(=O)(=O)NCCC(=O)Nc2cccc(S(N)(=O)=O)c2)cc1C,inactive,–
CCOC(=O)c1ccc(NC2Nc3cc(C)nn3S2)cc1 (configuration not stated),inactive,–
CN(CC(=O)Nc1ccc(OC(F)(F)F)cc1)C(=O)C1CCC1,inactive,–
COC(C)C(C(=O)OCC1=CCN2CC[C@H](O)[C@@H]12)C(C)C (some centres not stated),–,-27.6% [at 9.04 µM]
CC[C@@H](C)[C@H](NC(=O)CCc1c(C)c2cc3c4c(oc3c(C)c2oc1=O)CCCC4)C(=O)O,inactive,–

SMILES,Potency,"activity change, negative = growth inhibition"
COc1ccc(-c2cc(NC=O)c3ncc(-c4cccc(C(=O)N(C)C)c4)n3c2)c(OC)c1,23.1 µM (active),–
Cc1ccc2[nH]c(=O)c(CC=C(Cl)Cl)c(C)c2c1,inactive,–
COc1ccc2c(c1)CCc1c(C(=O)Nc3c(C)n(C)n(-c4ccccc4)c3=O)noc1-2,inactive,–
Fc1ccc(-c2ccc(NCCN3CCOCC3)nn2)cc1,inactive,–
COc1cccc(OCc2nnc3n2N=C(c2ccccc2)C(CC(=O)O)S3)c1 (configuration not stated),inactive,–
COc1ccc(N2C(=O)CS(=O)(=O)C23C(=O)N(Cc2ccc(C)cc2)c2ccccc23)cc1Cl (configuration not stated),inactive,–
CCCc1cc(=O)oc2c(C)c(OCC(=O)NCc3ccccn3)ccc12,inactive,–
CCOc1ccccc1NC(=O)CSc1ncc(S(=O)(=O)c2ccc(C(C)(C)C)cc2)c(=O)[nH]1,inactive,–
OC(c1nc2ccc(F)cc2[nH]1)C(O)c1nc2ccc(F)cc2[nH]1 (configuration not stated),inactive,–
Cc1ccc(O)c(-c2cc(C(=O)NCc3ccccc3)[nH]n2)c1,inactive,–
O=C(NC(=S)Nc1cc(C(F)(F)F)ccc1N1CCOCC1)c1ccc(-c2cccc(Cl)c2)o1,inactive,–
COc1ccc(NC(=O)C2(C)Cc3c(-c4ccc(C(N)=O)cc4)ccnc3O2)cc1 (configuration not stated),inactive,–
NC(=O)c1ccc(N2CCCC2)nc1,inactive,–
COc1ccc(NC(=O)C2=CC(c3ccc(OC)c(OC)c3)=NS(=O)(=O)N2C)cc1,23.1 µM (active),–
Cc1cc(NC(=O)CCC(=O)N(CC(=O)NC2CCCC2)c2ccc(F)cc2)no1,inactive,–
CC(C)(C)c1cc2cccnc2n1Cc1ccccc1,inactive,–
CO[C@@H]1[C@@H](OC(N)=O)[C@@H](O)C(Oc2ccc3c(O)c(NC(=O)c4ccc(O)c(CC=C(C)C)c4)c(=O)oc3c2C)OC1(C)C (some centres not stated),inactive,–
Cc1noc(C)c1S(=O)(=O)N(C)C[C@H]1Oc2ccc(NC(=O)C3CC3)cc2C(=O)N([C@H](C)CO)C[C@@H]1C,inactive,–
COc1ccc(CCNC(=O)c2ccc(CSCc3ccc(C)cc3)o2)cc1OC,14.6 µM (active),–
COc1ccc(C2CC(c3cccs3)=NN2C(=O)CCC(=O)O)cc1OC (configuration not stated),inactive,–
CC1(C)Cc2cccc(OCC(=O)NCc3ccccc3)c2O1,inactive,–
O=C(COc1ccccc1F)OCc1cc(=O)n2nc(C3CCCCC3)sc2n1,inactive,–
